Experimental data taken from PubChem BioAssay (NCI).
The panel holds about 79,000 compounds, 15% with a hit somewhere; the sample as a whole holds those more often. Active and inactive are the calls of the source. Cut-off read from the data, not from the text of the source: active = growth inhibition above about 70%; inactive = the rest.

Legend:
[1] = NCI Yeast Anticancer Drug Screen. Data for the rad52 strain (AID 147);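 note: 0% = growth of vehicle-treated control cultures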; details: S. cerevisiae rad52 mutant growth inhibition, hits give high values
Outline: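 Compounds are applied to a genetically defined yeast strain lacking normal DNA damage repair, and inhibition of growth is expressed relative to cultures given vehicle only.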

[2] = NCI Yeast Anticancer Drug Screen. Data for the wt1 strain (AID 149);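 note: 0% = growth of vehicle-treated wt1 cultures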; details: S. cerevisiae wt1 strain (SPY 50644) growth inhibition, hits give high values
Outline: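 The wt1 strain was treated with compounds, and growth was compared with vehicle-treated cultures to give inhibition.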

[3] = NCI Yeast Anticancer Drug Screen. Data for the rad50EPP+ strain (AID 151);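 note: 0% = growth of vehicle-treated control cultures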; details: S. cerevisiae rad50 mutant strain, hits give high values
Outline: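 Compounds were applied to the rad50EPP+ yeast strain, which bears a defined DNA repair alteration, and growth inhibition was determined relative to vehicle-treated cultures.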

[4] = NCI Yeast Anticancer Drug Screen. Data for the mgt1 strain (AID 153); details: S. cerevisiae mgt1 mutant growth inhibition, hits give high values
Outline: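 Strain: mgt1 yeast, one of a set carrying defined DNA damage repair or cell cycle control alterations. Compound-treated growth compared with vehicle.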

[5] = NCI Yeast Anticancer Drug Screen. Data for the rad50 strain (AID 155);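 note: 0% = growth of vehicle-only cultures of the same strain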; details: S. cerevisiae rad50 strain growth inhibition, hits give high values
Outline: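 Cells are treated with compound, grown, and their growth is then scored against vehicle-only cultures of the same repair-deficient yeast strain.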

[6] = NCI Yeast Anticancer Drug Screen. Data for the mec2-1 strain (AID 157); details: S. cerevisiae mec2-1 strain, hits give high values
Outline: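 Strain: mec2-1 (DNA repair/cell cycle alteration). Compound exposure, then growth measured; inhibition expressed relative to vehicle.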

[7] = NCI Yeast Anticancer Drug Screen. Data for the rad14 strain (AID 159);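 note: 0% = growth of vehicle-treated control cultures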; details: S. cerevisiae rad14 strain growth inhibition, hits give high values
Outline: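 Readout: yeast growth inhibition, referenced to vehicle-only cultures. Strain bears a defined alteration in DNA damage repair.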

[8] = NCI Yeast Anticancer Drug Screen. Data for the sgs1 mgt1 strain (AID 161);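 note: 0% = growth of cultures given vehicle only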; details: S. cerevisiae sgs1 mgt1 strain, hits give high values
Outline: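 Genetically altered yeast, compound exposure, growth inhibition relative to vehicle.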

[9] = NCI Yeast Anticancer Drug Screen. Data for the cln2 rad14 strain (AID 165);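 note: 0% = growth equal to vehicle treated cultures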; details: S. cerevisiae cln2 rad14 strain, hits give high values
Outline: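 Compounds are applied to the cln2 rad14 yeast strain, and growth is then compared with that of vehicle-treated cultures to give inhibition.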

[10] = NCI Yeast Anticancer Drug Screen. Data for the bub3 strain (AID 167); details: S. cerevisiae bub3 mutant strain, hits give high values
Outline: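 Part of a panel of yeast mutants defective in DNA damage repair or cell cycle regulation. Each strain is grown with compound, and inhibition is calculated relative to solvent-treated cultures.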

[11] = NCI Yeast Anticancer Drug Screen. Data for the wt2 strain (AID 169);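 note: 0% = growth of vehicle-treated yeast cultures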; details: S. cerevisiae wt2 strain growth inhibition, hits give high values
Outline: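 This strain belongs to a panel of yeast strains with defined genetic alterations in DNA damage repair or cell cycle control. Compounds are applied, and growth inhibition is measured against vehicle-treated cultures.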

[12] = NCI Yeast Anticancer Drug Screen. Data for the mlh1 strain (AID 171);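 note: 0% = growth of vehicle-treated control cultures of the same strain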; details: S. cerevisiae mlh1 strain growth inhibition, hits give high values
Outline: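 Growth of the mutant yeast strain after compound exposure, expressed as inhibition relative to vehicle-only controls.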

[13] = NCI Yeast Anticancer Drug Screen. Data for the sgs1 strain (AID 173);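 note: 0% = growth of vehicle-only control cultures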; details: S. cerevisiae sgs1 mutant, hits give high values
Outline: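 Growth of a yeast strain bearing a defined genetic alteration is measured after compound treatment. Inhibition is expressed relative to vehicle-only controls.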

[14] = NCI Yeast Anticancer Drug Screen. Data for the mlh1 rad18 strain (AID 175); details: S. cerevisiae mlh1 rad18 strain growth inhibition, hits give high values
Outline: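 Read-out is yeast growth inhibition, calculated against vehicle-only controls. The compound was applied to a strain engineered with DNA damage repair alterations.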

[15] = NCI Yeast Anticancer Drug Screen. Data for the rad18 strain (AID 177); details: S. cerevisiae rad18 mutant growth inhibition, hits give high values
Outline: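 Growth of the mutant yeast strain after compound exposure, normalised to vehicle-only cultures.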

[16] = at 5.0 µM (retest, dose inferred, filed as 0.5)
[17] = at 50.0 µM (retest, dose inferred, filed as 5.0)

Measured: growth inhibition

CN(C)N=Nc1ccccc1C(=O)NC#N
inactive: [1]; at 1.2 µM 8% | [1]; at 3.7 µM 0% | [2]; at 1.2 µM -8% | [2]; at 3.7 µM -2% | [3]; at 1.2 µM 7% | [3]; at 3.7 µM 0% | [3]; at 11.0 µM 13% | [4]; at 1.2 µM -1% | [4]; at 3.7 µM 20% | [5]; at 1.2 µM -5% | [5]; at 3.7 µM -14% | [5]; [16] 18% | [6]; at 1.2 µM -12% | [6]; at 3.7 µM 0% | [6]; [16] 8% | [7]; at 1.2 µM -17% | [7]; at 3.7 µM -14% | [8]; [16] 36% | [8]; [17] 53% | [9]; [16] 35% | [9]; [17] 67% | [10]; at 1.2 µM 13% | [10]; at 3.7 µM 10% | [10]; [16] 39% | [11]; at 1.2 µM -8% | [11]; at 3.7 µM -1% | [12]; at 1.2 µM 1% | [12]; at 3.7 µM 4% | [13]; at 1.2 µM -6% | [13]; at 3.7 µM -24% | [14]; [16] 5% | [15]; at 1.2 µM 12% | [15]; at 3.7 µM 5%
active: [1]; at 11.0 µM 83% | [1]; at 33.0 µM 98% | [1]; at 100.0 µM 98% | [2]; at 11.0 µM 97% | [2]; at 33.0 µM 98% | [2]; at 100.0 µM 99% | [3]; at 33.0 µM 98% | [3]; at 100.0 µM 98% | [4]; at 11.0 µM 98% | [4]; at 33.0 µM 99% | [4]; at 100.0 µM 98% | [5]; at 11.0 µM 97% | [5]; at 33.0 µM 98% | [5]; [17] 98% | [5]; at 50.0 µM 90% | [5]; at 100.0 µM 94% | [6]; at 11.0 µM 97% | [6]; at 33.0 µM 99% | [6]; [17] 99% | [6]; at 50.0 µM 91.5% | [6]; at 100.0 µM 95% | [7]; at 11.0 µM 75% | [7]; at 33.0 µM 98% | [7]; at 100.0 µM 96% | [8]; at 50.0 µM 91.5% | [9]; at 50.0 µM 89.8% | [10]; at 11.0 µM 98% | [10]; at 33.0 µM 99% | [10]; [17] 77% | [10]; at 50.0 µM 90.2% | [10]; at 100.0 µM 99% | [11]; at 11.0 µM 98% | [11]; at 33.0 µM 99% | [11]; at 100.0 µM 99% | [12]; at 11.0 µM 93% | [12]; at 33.0 µM 99% | [12]; at 100.0 µM 98% | [13]; at 11.0 µM 98% | [13]; at 33.0 µM 98% | [13]; at 100.0 µM 99% | [14]; [17] 98% | [14]; at 50.0 µM 89.4% | [15]; at 11.0 µM 97% | [15]; at 33.0 µM 99% | [15]; at 100.0 µM 95%

CN1CCN(C(=O)/C=C/C(=O)c2ccccc2)CC1
active: [1]; at 100.0 µM 86% | [2]; at 100.0 µM 87% | [4]; at 33.0 µM 79% | [4]; at 100.0 µM 95% | [5]; at 50.0 µM 93.3% | [5]; at 100.0 µM 90% | [6]; at 50.0 µM 95% | [6]; at 100.0 µM 94% | [7]; at 100.0 µM 87% | [8]; at 50.0 µM 95.5% | [9]; at 50.0 µM 72.8% | [10]; at 33.0 µM 80% | [10]; [17] 91% | [10]; at 50.0 µM 82.5% | [10]; at 100.0 µM 90% | [12]; at 33.0 µM 85% | [12]; at 100.0 µM 96% | [13]; at 33.0 µM 84% | [13]; at 100.0 µM 95% | [14]; at 50.0 µM 97.5% | [15]; at 33.0 µM 84% | [15]; at 100.0 µM 95%
inactive: [1]; at 1.2 µM 4% | [1]; at 3.7 µM 11% | [1]; at 11.0 µM 24% | [1]; at 33.0 µM 63% | [2]; at 1.2 µM 4% | [2]; at 3.7 µM 12% | [2]; at 11.0 µM 24% | [2]; at 33.0 µM 47% | [3]; at 1.2 µM 4% | [3]; at 3.7 µM 13% | [3]; at 11.0 µM 31% | [3]; at 33.0 µM 50% | [3]; at 100.0 µM 66% | [4]; at 1.2 µM 2% | [4]; at 3.7 µM 10% | [4]; at 11.0 µM 34% | [5]; at 1.2 µM -3% | [5]; at 3.7 µM -8% | [5]; [16] 9% | [5]; at 11.0 µM 23% | [5]; at 33.0 µM 69% | [5]; [17] -3% | [6]; at 1.2 µM 2% | [6]; at 3.7 µM 12% | [6]; [16] -3% | [6]; at 11.0 µM 35% | [6]; at 33.0 µM 67% | [6]; [17] -3% | [7]; at 1.2 µM 9% | [7]; at 3.7 µM 12% | [7]; at 11.0 µM 20% | [7]; at 33.0 µM 40% | [8]; [16] 6% | [8]; [17] -9% | [9]; [16] 39% | [9]; [17] -10% | [10]; at 1.2 µM -3% | [10]; at 3.7 µM 3% | [10]; [16] 7% | [10]; at 11.0 µM 28% | [12]; at 1.2 µM -1% | [12]; at 3.7 µM 12% | [12]; at 11.0 µM 35% | [13]; at 1.2 µM 5% | [13]; at 3.7 µM 15% | [13]; at 11.0 µM 42% | [14]; [16] -5% | [14]; [17] 7% | [15]; at 1.2 µM 2% | [15]; at 3.7 µM 11% | [15]; at 11.0 µM 38%
